The source of these data is PubChem BioAssay (EPA / NIEHS).

A short description of experiment [1]: ATG_M_19_XSP1: Attagene TRANS-FACTORIAL Multi-Species (XSP1) HepG2 Assay for M19 Transcription Factor (Internal Marker) (AID 2283798). The method in brief:
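HepG2 cells transiently transfected with multiplexed GAL4-UAS reporter units, dosed 24 h with 3 nM 6-alpha-fluorotestosterone present for partial AR stimulation. Reporter mRNA measured by RT-PCR with capillary electrophoresis; gain-of-signal fitted relative to DMSO.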

Experiment [2] can be described thus: ATG_M_32_XSP1: Attagene TRANS-FACTORIAL Multi-Species (XSP1) HepG2 Assay for M32 Transcription Factor (Internal Marker) (AID 2283799). The method in brief: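 HepG2 cells transiently transfected with multi-species TRANS reporter units, dosed 24 h with 3 nM 6-alpha-fluorotestosterone present. Internal-marker reporter mRNA quantified by RT-PCR and capillary electrophoresis; positive-direction fit versus DMSO.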

The subject of experiment [3] is zebrafish Peroxisome Proliferator-activated Receptor gamma (PPARg), gene 557037. In words: ATG_zfPPARg_XSP1: Attagene TRANS-FACTORIAL Multi-Species (XSP1) HepG2 Assay for zebrafish Peroxisome Proliferator-activated Receptor gamma (PPARg) (AID 2283801). In a few lines: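 HepG2 cells transiently transfected with GAL4-UAS reporter units including a zebrafish PPARg–GAL4 chimera, dosed 24 h with 3 nM 6-alpha-fluorotestosterone present. Reporter mRNA quantified by RT-PCR, FAM labelling, HpaI digestion and capillary electrophoresis; induction versus DMSO.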

Experiment [4] concerns the target mouse Peroxisome Proliferator-activated Receptor gamma (PPARg), Pparg (gene 19016) (UniProt P37238). Description: ATG_mPPARg_XSP1: Attagene TRANS-FACTORIAL Multi-Species (XSP1) HepG2 Assay for mouse Peroxisome Proliferator-activated Receptor gamma (PPARg) (AID 2283802). The method in brief: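 HepG2 cells transiently transfected with GAL4-UAS reporter units driven by mouse PPARg–GAL4 chimera; 3 nM 6-alpha-fluorotestosterone present. After 24 h dosing, reporter mRNA quantified by RT-PCR, fluorescent labelling and capillary electrophoresis; gain of signal versus DMSO.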

For experiment [5], the target named is Nuclear receptor subfamily 1 group I member 2 (Mus musculus) (UniProt O54915). Description: ATG_mPXR_XSP1: Attagene TRANS-FACTORIAL Multi-Species (XSP1) HepG2 Assay for mouse Pregnane X Receptor (PXR) (AID 2283803). The method in brief:
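Transiently transfected HepG2 cells expressing a receptor-Gal4 chimera drive a GAL4-UAS reporter; 3 nM 6-alpha-fluorotestosterone included. Reporter mRNA read 24 h post-dose by RT-PCR and capillary electrophoresis; gain of signal relative to DMSO.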

Experiment [6] has as its system turtle Thyroid Hormone Receptor, alpha (TRa), gene 101949057. In words: ATG_trTRa_XSP1: Attagene TRANS-FACTORIAL Multi-Species (XSP1) HepG2 Assay for turtle Thyroid Hormone Receptor, alpha (TRa) (AID 2283806). The method in brief:
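HepG2 cells transiently transfected with GAL4-UAS reporter units and chimeric receptor-Gal4 constructs, with 3 nM 6-alpha-fluorotestosterone present. Reporter mRNA was quantified 24 h after dosing by RT-PCR, 6-FAM labelling and capillary electrophoresis; gain of signal versus DMSO.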

Experiment [7] concerns the target zebrafish Thyroid Hormone Receptor alpha (TRa), thraa (gene 30670) (UniProt Q98867). In words: ATG_zfTRa_XSP1: Attagene TRANS-FACTORIAL Multi-Species (XSP1) HepG2 Assay for zebrafish Thyroid Hormone Receptor alpha (TRa) (AID 2283807). In a few lines:
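HepG2 cells transiently transfected with GAL4-UAS reporter units including a zebrafish TRa–Gal4 chimera, dosed 24 h with 3 nM 6-alpha-fluorotestosterone present. Reporter mRNA quantified by RT-PCR and capillary electrophoresis; gain versus DMSO.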

The target in experiment [8] is human Thyroid hormone Receptor beta (TRb), THRB (gene 7068) (UniProt P10828). In words: ATG_hTRb_XSP1: Attagene TRANS-FACTORIAL Multi-Species (XSP1) HepG2 Assay for human Thyroid hormone Receptor beta (TRb) (AID 2283808). The method in brief:
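HepG2 cells transiently transfected with reporter units driving GAL4-UAS reporters for chimeric NR-Gal4 proteins; 24 h chemical exposure with 3 nM 6-alpha-fluorotestosterone present. Reporter mRNA quantified by RT-PCR and capillary electrophoresis, gain of signal versus DMSO.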

Experiment [9] concerns the target zebrafish Thyroid Hormone Receptor beta (TRb), thrb (gene 30607) (UniProt Q9PVE4). Description: ATG_zfTRb_XSP1: Attagene TRANS-FACTORIAL Multi-Species (XSP1) HepG2 Assay for zebrafish Thyroid Hormone Receptor beta (TRb) (AID 2283809). The method in brief:
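HepG2 cells transiently transfected with multiplexed GAL4-UAS reporter units expressing chimeric zebrafish TRb–Gal4. Dosed 24 h with 3 nM 6-alpha-fluorotestosterone present; reporter mRNA measured by RT-PCR, HpaI digestion and capillary electrophoresis; gain of signal versus DMSO.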

A short description of experiment [10]: ATG_XTT_Cytotoxicity_XSP1: Cytotoxicity Assessment in the Attagene TRANS-FACTORIAL Multi-Species (XSP1) HepG2 Assay (AID 2283810). In a few lines:
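XTT viability readout taken at 24 hours post-dosing in HepG2 liver cells co-treated with 3 nM 6-alpha-fluorotestosterone. Signal loss relative to DMSO controls reflects cytotoxicity.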

Experiment [11] concerns the target zebrafish Estrogen Receptor (ER1), esr1 (gene 259252) (UniProt P57717). Description: ATG_zfER1_XSP2: Attagene TRANS-FACTORIAL Multi-Species (XSP2) HepG2 Assay for zebrafish Estrogen Receptor (ER1) (AID 2283816). The method in brief: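 HepG2 cells transiently transfected with a GAL4-UAS reporter and a chimeric zebrafish ER1-Gal4 construct, dosed 24 h. Reporter mRNA quantified by RT-PCR, labelling, HpaI digestion and capillary electrophoresis, relative to DMSO.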

In experiment [12] the target is chicken Estrogen Receptor (ERa), ESR1 (gene 396099) (UniProt P06212). In words: ATG_chERa_XSP2: Attagene TRANS-FACTORIAL Multi-Species (XSP2) HepG2 Assay for chicken Estrogen Receptor (ERa) (AID 2283817).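 Further: actives raise reporter signal above DMSO so AC50 reflects ER activation.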 In a few lines: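 HepG2 cells transiently transfected with multiplexed GAL4-UAS reporter units expressing chimeric chicken ERa-Gal4; 24 h compound exposure. Reporter mRNA measured by RT-PCR with 6-FAM labelling, HpaI digestion and capillary electrophoresis; gain-of-signal fitted versus DMSO.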
chicken Estrogen Receptor (ERa), ESR1 (gene 396099), sequence (P06212 whole entry, looked up, the tested form may be a part): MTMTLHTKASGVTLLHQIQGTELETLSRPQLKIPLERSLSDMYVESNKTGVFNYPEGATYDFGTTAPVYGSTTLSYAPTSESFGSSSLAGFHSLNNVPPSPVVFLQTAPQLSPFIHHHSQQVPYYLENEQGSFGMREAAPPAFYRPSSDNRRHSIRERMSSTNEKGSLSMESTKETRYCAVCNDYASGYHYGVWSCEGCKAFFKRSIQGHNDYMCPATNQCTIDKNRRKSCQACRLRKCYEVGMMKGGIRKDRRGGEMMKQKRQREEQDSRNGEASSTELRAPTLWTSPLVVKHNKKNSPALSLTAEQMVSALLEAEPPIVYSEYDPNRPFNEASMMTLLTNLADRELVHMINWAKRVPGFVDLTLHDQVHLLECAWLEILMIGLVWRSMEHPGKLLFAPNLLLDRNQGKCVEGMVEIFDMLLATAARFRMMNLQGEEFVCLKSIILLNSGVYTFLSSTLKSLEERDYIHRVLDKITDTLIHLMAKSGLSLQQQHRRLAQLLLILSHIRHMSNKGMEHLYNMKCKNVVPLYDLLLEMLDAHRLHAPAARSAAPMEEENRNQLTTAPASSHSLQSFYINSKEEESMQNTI

Experiment [13] can be described thus: ATG_M_61_XSP1: Attagene TRANS-FACTORIAL Multi-Species (XSP1) HepG2 Assay for M61 Transcription Factor (Internal Marker) (AID 2283797). The method in brief:
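HepG2 cells transiently transfected with multiplexed GAL4-driven reporter units, dosed 24 h with 3 nM 6-alpha-fluorotestosterone present. Reporter mRNA quantified by RT-PCR, 6-FAM labelling, HpaI digestion and capillary electrophoresis; internal-marker background control, gain of signal versus DMSO.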

Experiment [14] addresses frog Thyroid hormone Receptor alpha (TRa), thra-a (gene 397942) (UniProt P15204). Description: ATG_frTRa_XSP1: Attagene TRANS-FACTORIAL Multi-Species (XSP1) HepG2 Assay for frog Thyroid hormone Receptor alpha (TRa) (AID 2283804). The method in brief: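 HepG2 cells transiently transfected with frog TRa-GAL4 chimeric reporter units, dosed 24 hr with 3 nM 6-alpha-fluorotestosterone present; reporter mRNA quantified by RT-PCR, fluorescent labelling and capillary electrophoresis, gain of signal versus DMSO.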

The target in experiment [15] is human Thyroid hormone Receptor alpha (TRa), THRA (gene 7067) (UniProt P10827). Description: ATG_hTRa_XSP1: Attagene TRANS-FACTORIAL Multi-Species (XSP1) HepG2 Assay for human Thyroid hormone Receptor alpha (TRa) (AID 2283805). In a few lines: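 HepG2 cells transiently transfected with GAL4-UAS reporter units expressing chimeric NR-Gal4 proteins, dosed 24 hours with 3 nM 6-alpha-fluorotestosterone present. Reporter mRNA measured by RT-PCR and capillary electrophoresis; gain of signal fitted versus DMSO.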
human Thyroid hormone Receptor alpha (TRa), THRA (gene 7067), sequence (P10827 whole entry, looked up, the tested form may be a part): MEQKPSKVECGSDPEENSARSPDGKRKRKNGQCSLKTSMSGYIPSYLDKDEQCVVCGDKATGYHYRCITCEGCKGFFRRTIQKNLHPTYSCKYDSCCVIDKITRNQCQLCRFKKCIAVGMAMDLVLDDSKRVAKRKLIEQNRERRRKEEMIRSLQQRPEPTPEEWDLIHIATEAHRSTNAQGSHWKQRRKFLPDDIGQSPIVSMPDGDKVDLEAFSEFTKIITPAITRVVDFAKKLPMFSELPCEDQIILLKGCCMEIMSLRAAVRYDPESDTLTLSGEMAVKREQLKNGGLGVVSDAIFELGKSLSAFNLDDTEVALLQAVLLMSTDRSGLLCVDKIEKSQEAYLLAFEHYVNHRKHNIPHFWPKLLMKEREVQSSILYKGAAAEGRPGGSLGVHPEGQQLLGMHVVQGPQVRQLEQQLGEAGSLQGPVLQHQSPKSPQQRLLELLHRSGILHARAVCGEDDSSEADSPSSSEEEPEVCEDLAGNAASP

Experiment [16] deals with Estrogen receptor beta (Homo sapiens) (UniProt Q92731). In words: ATG_hERb_XSP2: Attagene TRANS-FACTORIAL Multi-Species (XSP2) HepG2 Assay for human Estrogen Receptor (ERb) (AID 2283813).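 Further: actives raise reporter mRNA above DMSO so AC50 reflects agonist induction.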 In a few lines:
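HepG2 cells transiently transfected with GAL4-UAS reporter units and chimeric human ERb-Gal4, 24 h exposure. Reporter mRNA quantified by RT-PCR with FAM labelling, HpaI digestion and capillary electrophoresis; gain of signal versus DMSO.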

Experiment [17] addresses GAL4 Transcription Factor (Internal Marker), GAL4 (gene 855828) (UniProt P04386). In words: ATG_GAL4_XSP2: Attagene TRANS-FACTORIAL Multi-Species (XSP2) HepG2 Assay for GAL4 Transcription Factor (Internal Marker) (AID 2283814).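 Further: GAL4 reporter mRNA background control in MRTU transfected cells not a receptor target.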 The method in brief:
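HepG2 cells transiently transfected with GAL4-UAS reporter units, stimulated with 3 nM 6-alpha-fluorotestosterone plus 1.5 nM norgestrel, dosed 24 h. Reporter mRNA by RT-PCR/capillary electrophoresis; gain-of-signal fit versus DMSO, background control.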

A short description of experiment [18]: ATG_M_06_XSP2: Attagene TRANS-FACTORIAL Multi-Species (XSP2) HepG2 Assay for M06 Transcription Factor (Internal Marker) (AID 2283811).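 Further: hits are increases in signal above the DMSO baseline.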 In a few lines:
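HepG2 cells transiently transfected with GAL4-UAS multi-reporter constructs, dosed 24 h with 3 nM 6-alpha-fluorotestosterone plus 1.5 nM norgestrel present to stimulate androgen receptor. Reporter mRNA quantified by RT-PCR, 6-FAM labelling, HpaI digestion and capillary electrophoresis; gain-of-signal fitted versus DMSO baseline.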

Experiment [19] relates to turtle Androgen Receptor (AR), gene 101947425. Description: ATG_trAR_XSP2: Attagene TRANS-FACTORIAL Multi-Species (XSP2) HepG2 Assay for turtle Androgen Receptor (AR) (AID 2283815).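 On AC50: potency for gain of reporter signal meaning activation above DMSO baseline.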 The method in brief: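 HepG2 cells transiently transfected with GAL4-UAS reporter units for chimeric NR-Gal4 receptors; 24 h dosing in presence of 3 nM 6-alpha-fluorotestosterone and 1.5 nM norgestrel. Reporter mRNA by RT-PCR and capillary electrophoresis, gain of signal versus DMSO.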

Molecules are shown by their SMILES. Values joined by “and” are separate entries in the source; they are usually repeats but may differ in a detail not shown here. Identical values can stand only once. Inconclusive results are not listed. The source holds several records for some structures; these can differ, active in one and inactive in another. Active and inactive are the calls of the source. How the source made its calls: active means hit-call score of the fitted dose curve at least 0.9, where 1 is the maximum; inconclusive means response in the unintended direction; inactive means score below 0.9.

Estrogen receptor beta (Homo sapiens), sequence (Q92731 whole entry, looked up, the tested form may be a part): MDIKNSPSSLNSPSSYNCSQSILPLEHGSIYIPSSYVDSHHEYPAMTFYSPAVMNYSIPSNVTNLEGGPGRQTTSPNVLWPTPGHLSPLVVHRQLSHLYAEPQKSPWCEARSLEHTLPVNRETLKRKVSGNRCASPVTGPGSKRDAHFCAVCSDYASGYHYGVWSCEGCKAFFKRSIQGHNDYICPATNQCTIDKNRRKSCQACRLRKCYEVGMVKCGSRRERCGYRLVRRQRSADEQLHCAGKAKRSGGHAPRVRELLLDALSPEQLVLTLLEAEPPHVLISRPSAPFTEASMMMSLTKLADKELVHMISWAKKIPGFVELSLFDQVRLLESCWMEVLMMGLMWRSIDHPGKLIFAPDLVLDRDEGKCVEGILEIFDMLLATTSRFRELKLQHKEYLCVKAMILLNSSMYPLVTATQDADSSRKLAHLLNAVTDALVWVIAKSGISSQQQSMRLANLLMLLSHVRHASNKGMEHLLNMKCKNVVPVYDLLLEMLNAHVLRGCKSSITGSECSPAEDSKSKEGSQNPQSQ
Nuclear receptor subfamily 1 group I member 2 (Mus musculus), sequence (O54915 whole entry, looked up, the tested form may be a part): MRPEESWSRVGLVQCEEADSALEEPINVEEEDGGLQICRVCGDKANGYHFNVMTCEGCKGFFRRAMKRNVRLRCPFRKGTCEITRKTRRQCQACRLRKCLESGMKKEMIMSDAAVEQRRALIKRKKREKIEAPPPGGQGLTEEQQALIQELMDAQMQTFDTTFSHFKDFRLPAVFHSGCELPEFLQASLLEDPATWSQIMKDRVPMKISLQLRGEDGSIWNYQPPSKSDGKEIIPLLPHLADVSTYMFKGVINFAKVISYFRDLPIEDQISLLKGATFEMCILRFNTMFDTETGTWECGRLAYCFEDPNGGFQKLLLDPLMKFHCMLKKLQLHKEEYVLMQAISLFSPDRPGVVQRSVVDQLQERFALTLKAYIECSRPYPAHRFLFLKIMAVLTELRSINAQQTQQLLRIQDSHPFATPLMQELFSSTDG
zebrafish Estrogen Receptor (ER1), esr1 (gene 259252), sequence (P57717 whole entry, looked up, the tested form may be a part): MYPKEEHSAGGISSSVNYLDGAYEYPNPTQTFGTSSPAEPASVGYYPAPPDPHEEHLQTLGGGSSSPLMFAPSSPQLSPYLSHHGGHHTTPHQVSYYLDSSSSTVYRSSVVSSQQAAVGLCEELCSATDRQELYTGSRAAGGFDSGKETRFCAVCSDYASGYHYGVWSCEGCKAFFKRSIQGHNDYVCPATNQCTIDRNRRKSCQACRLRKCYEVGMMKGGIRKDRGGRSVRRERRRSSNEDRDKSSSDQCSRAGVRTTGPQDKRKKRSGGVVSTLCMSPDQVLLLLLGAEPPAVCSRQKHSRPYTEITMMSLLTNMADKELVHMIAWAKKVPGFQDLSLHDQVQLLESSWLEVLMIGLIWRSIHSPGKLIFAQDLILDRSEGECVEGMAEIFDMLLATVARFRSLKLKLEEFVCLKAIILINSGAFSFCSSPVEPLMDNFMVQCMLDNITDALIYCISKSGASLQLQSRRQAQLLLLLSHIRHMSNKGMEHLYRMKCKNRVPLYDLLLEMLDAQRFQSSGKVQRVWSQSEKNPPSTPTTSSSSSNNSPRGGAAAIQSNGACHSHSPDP
human Thyroid hormone Receptor beta (TRb), THRB (gene 7068), sequence (P10828 whole entry, looked up, the tested form may be a part): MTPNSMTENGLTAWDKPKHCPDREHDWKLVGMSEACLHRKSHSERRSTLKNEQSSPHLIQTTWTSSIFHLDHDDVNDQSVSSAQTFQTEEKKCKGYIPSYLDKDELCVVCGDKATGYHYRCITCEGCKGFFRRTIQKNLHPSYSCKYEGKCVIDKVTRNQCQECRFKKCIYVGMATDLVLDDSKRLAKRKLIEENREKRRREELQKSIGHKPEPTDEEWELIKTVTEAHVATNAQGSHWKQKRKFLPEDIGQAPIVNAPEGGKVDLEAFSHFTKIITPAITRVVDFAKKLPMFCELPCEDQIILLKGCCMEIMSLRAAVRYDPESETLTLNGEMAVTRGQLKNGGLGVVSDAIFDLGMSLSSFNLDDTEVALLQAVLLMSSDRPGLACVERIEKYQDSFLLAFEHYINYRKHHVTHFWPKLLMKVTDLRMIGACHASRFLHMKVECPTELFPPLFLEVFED
zebrafish Thyroid Hormone Receptor beta (TRb), thrb (gene 30607), sequence (Q9PVE4 whole entry, looked up, the tested form may be a part): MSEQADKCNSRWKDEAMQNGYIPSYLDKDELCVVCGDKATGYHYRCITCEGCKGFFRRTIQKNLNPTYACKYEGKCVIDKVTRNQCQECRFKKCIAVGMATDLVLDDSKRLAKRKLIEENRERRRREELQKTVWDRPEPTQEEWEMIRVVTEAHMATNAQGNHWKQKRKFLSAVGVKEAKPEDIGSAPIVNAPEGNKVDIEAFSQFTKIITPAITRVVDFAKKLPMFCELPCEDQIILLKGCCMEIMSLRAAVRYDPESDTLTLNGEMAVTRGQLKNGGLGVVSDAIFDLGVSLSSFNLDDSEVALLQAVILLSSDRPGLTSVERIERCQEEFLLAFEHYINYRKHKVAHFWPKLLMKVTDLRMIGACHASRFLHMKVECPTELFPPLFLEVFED
frog Thyroid hormone Receptor alpha (TRa), thra-a (gene 397942), sequence (P15204 whole entry, looked up, the tested form may be a part): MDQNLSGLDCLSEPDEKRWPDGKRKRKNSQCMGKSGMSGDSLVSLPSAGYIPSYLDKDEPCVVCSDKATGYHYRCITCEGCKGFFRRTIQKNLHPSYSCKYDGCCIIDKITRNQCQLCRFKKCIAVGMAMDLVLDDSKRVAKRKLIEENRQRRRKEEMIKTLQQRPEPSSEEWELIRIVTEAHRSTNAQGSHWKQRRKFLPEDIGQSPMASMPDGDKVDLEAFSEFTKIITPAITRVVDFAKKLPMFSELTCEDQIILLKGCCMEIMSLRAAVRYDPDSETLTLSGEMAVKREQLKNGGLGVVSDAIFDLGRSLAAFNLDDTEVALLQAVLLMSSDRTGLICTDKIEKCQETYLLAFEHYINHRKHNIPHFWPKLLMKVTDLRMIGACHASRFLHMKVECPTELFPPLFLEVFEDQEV
zebrafish Thyroid Hormone Receptor alpha (TRa), thraa (gene 30670), sequence (Q98867 whole entry, looked up, the tested form may be a part): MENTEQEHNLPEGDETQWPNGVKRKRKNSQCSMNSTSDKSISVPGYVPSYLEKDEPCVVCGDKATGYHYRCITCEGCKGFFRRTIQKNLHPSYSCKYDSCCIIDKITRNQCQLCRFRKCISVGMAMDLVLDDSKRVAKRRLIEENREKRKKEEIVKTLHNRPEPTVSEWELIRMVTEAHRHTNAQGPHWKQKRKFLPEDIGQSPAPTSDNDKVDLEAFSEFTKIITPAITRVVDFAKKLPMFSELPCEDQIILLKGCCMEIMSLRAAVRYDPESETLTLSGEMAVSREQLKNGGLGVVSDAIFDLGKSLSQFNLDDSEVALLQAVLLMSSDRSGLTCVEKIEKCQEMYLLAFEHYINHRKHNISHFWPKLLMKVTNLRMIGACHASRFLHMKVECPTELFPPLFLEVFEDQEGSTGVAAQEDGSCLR
mouse Peroxisome Proliferator-activated Receptor gamma (PPARg), Pparg (gene 19016), sequence (P37238 whole entry, looked up, the tested form may be a part): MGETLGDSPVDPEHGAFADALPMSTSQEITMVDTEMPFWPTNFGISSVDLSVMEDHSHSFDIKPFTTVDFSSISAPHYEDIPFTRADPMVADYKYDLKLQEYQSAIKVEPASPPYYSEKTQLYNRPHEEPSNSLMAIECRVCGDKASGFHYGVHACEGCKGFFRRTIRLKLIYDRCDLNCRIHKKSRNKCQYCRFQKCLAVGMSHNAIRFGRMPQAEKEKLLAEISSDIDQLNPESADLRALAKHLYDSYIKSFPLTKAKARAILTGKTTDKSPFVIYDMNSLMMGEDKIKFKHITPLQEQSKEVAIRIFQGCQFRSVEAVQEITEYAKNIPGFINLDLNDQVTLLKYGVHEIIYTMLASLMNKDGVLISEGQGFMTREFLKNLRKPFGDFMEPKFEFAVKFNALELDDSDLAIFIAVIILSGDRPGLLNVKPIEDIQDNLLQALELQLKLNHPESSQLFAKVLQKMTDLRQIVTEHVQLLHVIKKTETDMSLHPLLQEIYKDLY

Take `ClC(Cl)=C(c1ccc(Cl)cc1)c1ccc(Cl)cc1`: the compound was classed as inactive in experiment [1], in experiment [2], in experiment [3], in [4], in experiment [5] and in experiment [6]. In addition, the outcome in [7], in [8], in [9], in experiment [10] and in [11] was inactive. The AC50 in experiment [12] was 3270 nM (active).

On to `Oc1ccc(C(c2ccc(O)cc2)(C(F)(F)F)C(F)(F)F)cc1`, for which the compound was classed as inactive in [13], in experiment [2], in experiment [5], in experiment [14], in experiment [15] and in experiment [6]. Moreover, the result in experiment [7], in experiment [8], in [9], in experiment [16], in [17] and in experiment [11] was inactive. For the same compound, the result in [12] was inactive. The AC50 in experiment [4] was 33.4 µM (active); in experiment [8] it was 62.3 µM (active); in experiment [10], 81.2 µM (active); in [11], 0.336 µM (active); in [12] it was 233 nM (active).

For `C[C@]12CCC(=O)C=C1CC[C@@H]1[C@@H]2CC[C@@]2(C)[C@H]1CC[C@]2(C)O`, the compound was classed as inactive in experiment [13], in [5], in experiment [14], in experiment [15], in experiment [6] and in experiment [7]. Moreover, the result in experiment [8], in [9], in experiment [10] and in [18] was inactive. In addition, the half-maximal activity concentration (AC50) in experiment [19] was 0.00341 µM (active); in experiment [11] it was 0.0516 µM (active); in [12], 2.03 nM (active).

Regarding `CC(c1ccc(O)cc1)(c1ccc(O)cc1)c1ccc(O)cc1`, the result in experiment [18], in experiment [19], in experiment [11] and in experiment [12] was inactive.

Consider `CC(C)(O)C(=O)Nc1ccc([N+](=O)[O-])c(C(F)(F)F)c1`, for which the call in experiment [13], in [3], in experiment [5], in [14], in experiment [7] and in experiment [10] was inactive. Besides, the compound was classed as inactive in experiment [18], in [16], in experiment [17], in experiment [11] and in [12]. The concentration at half-maximal activity (AC50) was 50 µM (active) in experiment [15], 30.6 µM (active) in experiment [6], 18.2 µM (active) in experiment [8] and 50 µM (active) in experiment [9].

`CCC(=O)O[C@H]1CC[C@H]2[C@@H]3CCC4=CC(=O)CC[C@]4(C)[C@H]3CC[C@]12C`: the outcome in [18], in experiment [16], in experiment [19] and in [11] was inactive. Further, in experiment [12], the half-maximal activity concentration (AC50) is 12.6 nM (active) and 25.4 nM (active).
